PPARg SRC-1 ag: PPARgamma-driven SRC-1 recruitment agonism; P37231; PPARgamma-SRC-1 coactivator recruitment biochemical assay; activation, % at 8 µM; hit rate 0.41% among 200,000; AID 631; in the data active = activation above about 19%;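 note: 0% = DMSO and 100% = reference agonist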
Target sequence (P37231 whole entry, looked up): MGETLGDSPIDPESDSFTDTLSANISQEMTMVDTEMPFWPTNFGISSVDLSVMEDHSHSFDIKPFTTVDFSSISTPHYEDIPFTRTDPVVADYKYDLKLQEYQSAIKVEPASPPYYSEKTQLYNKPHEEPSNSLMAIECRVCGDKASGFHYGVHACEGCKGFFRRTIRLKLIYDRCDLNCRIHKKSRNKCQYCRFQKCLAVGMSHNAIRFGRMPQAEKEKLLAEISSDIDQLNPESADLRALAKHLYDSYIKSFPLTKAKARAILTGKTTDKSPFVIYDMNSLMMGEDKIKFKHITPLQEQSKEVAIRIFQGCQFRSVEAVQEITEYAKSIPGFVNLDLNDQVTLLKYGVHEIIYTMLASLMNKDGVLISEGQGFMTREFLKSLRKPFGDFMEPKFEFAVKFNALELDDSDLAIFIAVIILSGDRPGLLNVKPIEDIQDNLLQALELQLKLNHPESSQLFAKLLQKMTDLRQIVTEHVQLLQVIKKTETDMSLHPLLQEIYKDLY
SRC1 TRFRET art: counter-screen for PPARgamma SRC-1 recruitment agonists: TR-FRET artefact; TR-FRET detection artefact counter-screen, emission ratio; active compounds read high; TR-FRET ratio at 8 µM; hit rate 0.34% among 99,000; in the data active = TR-FRET ratio above about 2300
SRC2 TRFRET art: flags TR-FRET format artefacts in PPARgamma SRC-2 recruitment agonist screen | TR-FRET ratio at 8 µM | TR-FRET artefact counter-screen; active compounds read high | hit rate 0.4% among 200,000 | AID 1049
PPARg SRC2 recr: agonists of SRC-2 recruitment by human PPARgamma. P37231. hit rate 0.34% among 200,000. PPARgamma LBD-SRC-2 recruitment, biochemical. activation, % at 8 µM; in the data active = activation above about 22%;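 note: 0% = vehicle and 100% = reference agonist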
SRC3 TRFRET art: counter-screen for PPARgamma SRC-3 recruitment agonists: TR-FRET artefact; PPARgamma/SRC-3 format; active compounds read high; TR-FRET ratio at 8 µM; hit rate 0.39% among 99,000
PPARg SRC3 recr: PPARgamma-driven SRC-3 recruitment agonism; hit rate 0.26% among 200,000; biochemical PPARgamma/SRC-3 coactivator recruitment assay; P37231; activation, % at 8 µM; in the data active = activation above about 23%;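 note: 0% = DMSO and 100% = reference agonist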
The depositor's hits bear a star; nt = no result shown. An excerpt weighted towards active compounds, which were near 0.9% of everything screened. Cut-off read from the data, not from the text of the source, unless noted: active = TR-FRET ratio above about 2000; inactive = the rest.

SMILES	PPARg SRC-1 ag	SRC1 TRFRET art	SRC2 TRFRET art	PPARg SRC2 recr	SRC3 TRFRET art	PPARg SRC3 recr
COc1ccc(CCN(Cc2nc3ccccc3c(=O)[nH]2)C(=O)c2ccco2)cc1OC	20*	nt	1517	-1	nt	-1
Cc1c(Cl)cccc1NC(=O)CCCn1nc([N+](=O)[O-])cc1C	7	2085	2111*	14	1427	2
COc1ccccc1C(=O)Nc1nnc(-c2ccco2)s1	7	nt	1757	9	nt	6
C=CCNC(=O)NC(=O)CSc1nnc(C(F)(F)F)n1C	10	1980	1721	15	1700	7
COC(=O)c1ccc2c(c1)NC(=O)C(N1CCCC1)S2 (stereo not given)	0	nt	1526	4	nt	1
CCCSc1nc(C)nc2c1c(=O)n(C)c(=O)n2C	24*	nt	1545	0	nt	-2
O=C(COC(=O)CSCc1ccccc1)NCc1ccccc1	-6	1600	1536	-3	1456	-3
Cn1cccc1/C=C1\CCc2ccccc2C1=O	15	2018	1632	7	1477	6
CCc1ccc(N2CSC3=C(C#N)C(c4cccs4)CC(=O)N3C2)cc1 (stereo not given)	10	2307	2462*	35*	1937	8
O=c1cc(Cn2ccnc2)c2cc3c(cc2o1)CCC3	0	nt	1355	0	nt	29*
C=CCn1c(=O)c2ccccc2n2c(SCC(=O)c3ccccc3)nnc12	8	nt	1556	1	nt	27*
COc1ccc(Nc2nc(-c3ccccc3)c(C(=O)Nc3cccnc3)s2)cc1	17	2466*	1853	16	2178*	19
CO/N=C/CC(=O)c1cnc(-c2ccc(Cl)cc2)s1	3	1869	1269	-5	1512	3
O=C(NCc1ccccc1F)Nc1ccc([N+](=O)[O-])cc1	1	1818	1604	-1	1404	2
c1ccc2[nH]c3cc4ncnc4cc3nc2c1	22*	1830	1543	8	1699	15
COc1cc(/C=N/NC(=O)CNc2n[nH]c(=O)[nH]c2=O)ccc1O	7	1708	1593	6	1668	0
COC(=O)Cc1cc(=O)oc2cc(O)ccc12	0	1717	1558	-2	1660	3
Cc1nc2ccc(NC(=O)c3ccc(Cl)c(S(=O)(=O)N(C)c4ccccc4)c3)cc2s1	6	1530	1835	9	2532*	2
Cc1nc(SCC(=O)Nc2ccc(F)cc2)c2oc3ccccc3c2n1	30*	nt	1446	2	nt	4
O=C(O)c1cc(-c2ccco2)nc2ccc(Br)cc12	18	2318*	2007*	22	2104*	16
Cc1sc(NC(=O)Cc2ccc3c(c2)OCO3)nc1-c1ccc2c(c1)CCN2C(=O)c1ccccc1F	-2	1710	1630	-1	1545	-1
CCOc1ccc2c(c1)nc(SCC(=O)c1cccs1)n2C	3	nt	1436	6	nt	5
N#Cc1c(N)nc2c3c(sc(=N)c2c1N)NC(=O)CC3c1c(F)cccc1Cl (stereo not given)	-2	nt	1427	0	nt	7
Cc1ccccc1C(=O)c1cccn1CC(=O)NCCC1=CCCCC1	8	2753*	1513	-3	1388	2
COc1ccc(NS(=O)(=O)c2c(C)n(C)c(=O)n(C)c2=O)cc1OC	-4	nt	1716	24*	nt	3
SMILES	PPARg SRC-1 ag	SRC1 TRFRET art	SRC2 TRFRET art	PPARg SRC2 recr	SRC3 TRFRET art	PPARg SRC3 recr
CCOc1ncccc1C(=O)OCc1ccc(C(=O)OC)cc1	8	1950	1589	6	1647	8
COc1cccc(-c2ccc(C#N)c(SCC(=O)NCCc3cccc(Cl)c3)n2)c1	11	nt	1982*	21	nt	17
O=C(CSc1nc(C2CC2)nc2ccccc12)N1c2ccccc2Sc2ccc(C(F)(F)F)cc21	-1	nt	1994*	-1	nt	3
CN(C)S(=O)(=O)c1ccc(NC(=O)COC(=O)CC2CC3CCC2C3)cc1 (stereo not given)	3	1831	1621	3	1525	1
Cc1nnc2sc(-c3ccc(NC(=O)c4ccc(-c5ccc(Cl)cc5Cl)o4)cc3)nn12	19*	nt	1494	-9	nt	-1
C=CCn1c(-c2csc(-c3ccc(Cl)cc3)n2)n[nH]c1=S	7	nt	1851	10	nt	13
CCN(C(=O)COC(=O)c1cc(-c2ccccc2)nc2ccc(Br)cc12)C1CCS(=O)(=O)C1 (stereo not given)	16	2327*	1887	4	2241*	10
Cc1ccc(S(=O)(=O)N(C)C)cc1NC(=O)C(C)Sc1ccccc1 (stereo not given)	2	1891	1512	0	1728	3
CCC(=O)NC(Nc1sc2c(c1C(=O)OC)CCCC2)(C(F)(F)F)C(F)(F)F	-3	nt	1419	0	nt	-2
Cc1ccc(C2CC(c3ccccc3)=NN2C(=S)Nc2ccccc2)o1 (stereo not given)	11	nt	1587	5	nt	10
CCc1nc(SCc2ccc(F)cc2)[nH]c(=O)c1C#N	-2	nt	2794*	57*	nt	0
O=C(Nc1ccc2oc(-c3ccc4ccccc4c3)nc2c1)c1ccc2c(c1)OCCO2	27*	nt	1469	7	nt	7
CCn1cc(/C=N\NC(=O)c2csc3ccccc23)c(C)n1	0	nt	1413	5	nt	0
COC(=O)c1nnn(-c2nc(N3CCOCC3)nc(N3CCOCC3)n2)c1C	-4	1534	1419	-3	1475	-3
CCC(C(=O)NCc1ccco1)N(C(=O)CNS(=O)(=O)c1ccccc1)c1ccc(OC)cc1 (stereo not given)	4	nt	1468	4	nt	5
O=C(NCc1cccnc1)C(=O)NCC1OCCCN1S(=O)(=O)c1ccccc1 (stereo not given)	7	1861	1497	0	1553	-1
COc1ccc(-c2nc(-c3ccc(NC(=O)c4ccc(Br)o4)cc3)no2)cc1OC	11	nt	1699	8	nt	30*
Cc1nn(Cc2c(F)cccc2Cl)c(C)c1[N+](=O)[O-]	21*	1688	1578	0	1841	0
O=C(Nc1ccc(N2CCCCC2)cc1)c1cncc(Br)c1	20*	nt	1438	6	nt	5
O=C(CCCCCn1c(=S)[nH]c2ccc(N3CCOCC3)cc2c1=O)NCc1ccc(Cl)cc1	5	2133	1687	6	2786*	8
N#Cc1c(-c2ccco2)nc(SCC(=O)Nc2cccc(Cl)c2)[nH]c1=O	18	nt	2164*	20	nt	22
CC1=C(C(=O)Nc2ccccc2C)C(c2ccc(C)o2)C2=C(CCCC2=O)N1 (stereo not given)	-2	1730	1506	-2	1556	4
Cc1ccc(-c2nc3ccccc3c(=O)n2CCCN2CCOCC2)cc1	13	nt	1786	8	nt	9
COc1cc(C(=O)Nc2nc3ccc4nc(C)sc4c3s2)cc(OC)c1OC	16	nt	1480	4	nt	9
CN(C(=O)COC(=O)c1ccccc1C(=O)N1CCN(c2ccccc2)CC1)c1ccccc1	-6	1645	1423	0	1518	-3
CC1=CC(=O)c2c(O)ccc(O)c2C1=O	8	1650	1312	-4	1486	-1
O=C(Nc1nnc(C(F)(F)F)s1)c1ccc(Br)s1	18	2300	2104*	21	2443*	14

Compound activity deposited in PubChem BioAssay by The Scripps Research Institute Molecular Screening Center.
